The sample as a whole holds a higher share of hits than the screen did.
SF-1 inh = inhibitors of human SF-1, primary screen, cell-based, CHO-K1, Gal4-SF-1 LBD, luciferase luminescence | hit rate 0.55% among 65,000 | Steroidogenic factor 1 (Homo sapiens), Q13285 | CHO-K1 Gal4-SF-1 LBD luciferase reporter | inhibition, % at 10 µM;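 active = inhibition above the mean inhibition of all tested compounds plus 3 SD, cut at about 48% in these data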;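 also: 0% = SF-1 transfected cells with DMSO and 100% = mock-transfected cells lacking SF-1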
Target sequence (Q13285 whole entry, looked up, the tested form may be a part): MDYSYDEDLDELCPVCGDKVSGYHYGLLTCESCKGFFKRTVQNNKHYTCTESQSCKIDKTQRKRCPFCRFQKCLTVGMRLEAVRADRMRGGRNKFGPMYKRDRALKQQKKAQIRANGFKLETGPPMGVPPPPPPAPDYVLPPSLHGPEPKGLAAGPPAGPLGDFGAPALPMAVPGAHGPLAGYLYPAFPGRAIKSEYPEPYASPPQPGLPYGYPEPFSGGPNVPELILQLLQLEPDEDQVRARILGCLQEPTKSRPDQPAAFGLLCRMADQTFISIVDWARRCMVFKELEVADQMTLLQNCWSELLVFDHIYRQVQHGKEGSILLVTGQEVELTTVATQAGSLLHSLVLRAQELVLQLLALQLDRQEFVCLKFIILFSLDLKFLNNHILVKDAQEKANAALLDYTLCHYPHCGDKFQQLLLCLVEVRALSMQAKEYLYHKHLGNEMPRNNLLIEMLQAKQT
* = called active by the depositor.

For N#CC1=C(N)C(C#N)(C#N)[C@H](c2ccncc2)[C@H]2CN(C(=O)OCc3ccccc3)CC=C12 the results were SF-1 inh 48.4*.
CCCCn1c2c(c(=O)n(C)c1=O)C(c1ccc(OC)cc1)N1CCCCCC1=N2 (centres undefined) was read as SF-1 inh 49.2*.
CCOC(=O)N1CCN(C(=O)c2ccc(CS(=O)(=O)c3c(Cl)cccc3Cl)o2)CC1 was read as SF-1 inh -18.3.
Screening Cc1cc(NC(=O)c2noc3c2CCCCC3)no1 returned SF-1 inh -38.8.
`O=C1CC(c2ccco2)c2ccc3ccccc3c2N1` (centres undefined) gave SF-1 inh -7.1.
Screening CCCCOC(=O)Cn1c(=N)n(CCC)c2ccccc21 returned SF-1 inh -2.7.
`Cc1occc1C(=O)n1nnc2ccccc21` gave SF-1 inh 4.6.
Screening O=C(Nc1cnc2ccccc2c1)c1cccc(-n2cnnn2)c1 returned SF-1 inh -56.2.
COc1ccc(S(=O)(=O)N(Cc2ccccc2)Cc2nc3ccccc3c(=O)[nH]2)cc1 was read as SF-1 inh 12.5.
`CC(C)(C)Nc1nc(C(N)=O)nc(N2CCOCC2)n1` gave SF-1 inh -12.2.
`CCOc1ccc(C)cc1S(=O)(=O)Nc1cccnc1` gave SF-1 inh -12.0.
Screening Cc1nnc(SC(=O)N2c3ccccc3Sc3ccccc32)s1 returned SF-1 inh 65.1*.
`COc1cccc(-c2nn(C)c3sc(C(=O)Nc4ccc5c(c4)OCCO5)cc23)c1` gave SF-1 inh -80.1.
For COC(=O)Cc1c(C)nc2nc(-c3cccnc3)[nH]n2c1=O the results were SF-1 inh -2.6.
Screening CN(C)c1ccc(NC(=S)c2ccccn2)cc1 returned SF-1 inh 86.1*.
`O=C(Nc1sc2c(c1C(=O)O)CCCCC2)c1ccco1` gave SF-1 inh -57.4.
`COc1ccc(C(C)=O)cc1CN1C(=O)C(C)N(c2ccc(C)cc2)C1=O` (centres undefined) gave SF-1 inh 7.1.
For O=C1c2ccccc2C(=O)N1CC#CCN1CCN(C2CCCCC2)CC1 the results were SF-1 inh -3.2.
For CCCc1cc(=O)oc2cc(C)cc(OCC(=O)O)c12 the results were SF-1 inh -0.7.
Screening O=C(Nc1cccc2ccccc12)c1cnccn1 returned SF-1 inh -62.7.
Screening CN(C)CCCOC(=O)c1ccc(Br)cc1 returned SF-1 inh 4.2.
O=C(CCCn1c(=S)[nH]c2cc3c(cc2c1=O)OCO3)N1CCN(c2ccc(Cl)cc2)CC1 was read as SF-1 inh 16.5.
`CC12CCC(C(=O)n3c1nc1ccccc13)C2(C)C` (centres undefined) gave SF-1 inh 0.0.
`c1ccc(Nc2nc3ccccc3[nH]2)nc1` gave SF-1 inh -54.7.
`CCC1CCCCN1C(=O)COc1cc(=O)n(C)c2ccccc12` (centres undefined) gave SF-1 inh -0.5.
For Clc1ccc(-c2nnc(NC3=NCCCCC3)o2)cc1 the results were SF-1 inh 57.6*.
CC(=O)c1sc(Nc2nc3ccc(F)cc3s2)nc1C was read as SF-1 inh -52.9.
`CCOC(=O)c1cnc(-n2nc(C)cc2C)nc1Nc1ccc2c(c1)OCO2` gave SF-1 inh 5.9.
COc1cc(C2NC(=O)NC(O)(C(F)(F)F)C2C(C)=O)cc(OC)c1OC (centres undefined) was read as SF-1 inh -11.3.
For COc1cc(OC)cc(-c2cc3nc(C)c(CCC(=O)O)c(C)n3n2)c1 the results were SF-1 inh 79.4*.
COc1cc2c(cc1NC(=O)c1ccc3c(c1)OCO3)oc1ccccc12 was read as SF-1 inh -53.6.
Screening O=C(Nc1cccc(-c2nc3cc(Cl)ccc3o2)c1)C1CCCO1 (centres undefined) returned SF-1 inh -80.9.
For COc1cc2c(cc1NC(=O)CSCC(=O)O)oc1ccccc12 the results were SF-1 inh 3.6.
For O=C(Nc1nc2ccccc2[nH]1)c1ccccc1F the results were SF-1 inh 83.6*.
Screening CCOC(=O)c1snc(C(=O)NC2CCCCC2)c1N returned SF-1 inh -105.9.
Screening CN(C)CCOC(=O)C1(c2ccccc2)CCOCC1 returned SF-1 inh -24.3.
For CC(=O)Nc1ccc(C(=O)Nc2ccc(S(=O)(=O)N3CCCC3)cc2)cc1 the results were SF-1 inh 10.6.
CCOC(=O)Cc1csc(NC(=O)c2ccoc2C)n1 was read as SF-1 inh -6.4.
CCOc1ccc(N=CC2=C(O)CC(C)(C)CC2=O)cc1 was read as SF-1 inh -68.0.
Screening COc1ccc(-c2nc(-c3ccncc3)no2)cc1OC returned SF-1 inh -73.8.
Fc1ccc(-c2nnc(-c3ccc(Cl)cc3Cl)o2)cc1 was read as SF-1 inh 23.7.
`COc1ccc(/C(O)=C2\C(=O)C(=O)N(CCN(C)C)C2c2cccc(OC)c2OC)cc1Cl` (centres undefined) gave SF-1 inh 6.2.
Cc1ccc2nsnc2c1S(=O)(=O)Nc1cccc2nsnc12 was read as SF-1 inh -3.2.
Screening CC1(C)CC(=O)C(C=Nc2ccc3c(c2)OCO3)=C(O)C1 returned SF-1 inh -72.4.
For Cc1c(NC(=O)c2cc(=O)[nH]c(=O)[nH]2)c(=O)n(-c2ccccc2)n1C the results were SF-1 inh -3.2.
O=C(NCc1ccco1)c1ccc2nc3sc4c(c3c(=O)n2c1)CCCC4 was read as SF-1 inh 60.0*.
For Cc1c(Nc2ncnc3c2cnn3-c2ccccc2)c(=O)n(-c2ccccc2)n1C the results were SF-1 inh 4.1.
Screening c1ccc(-c2cn3nc(-c4ccccc4)sc3n2)cc1 returned SF-1 inh 50.6*.
`O=C(c1cc2c(=O)n3ccccc3nc2s1)N1CCOCC1` gave SF-1 inh -59.9.
COc1ccc(C(=O)Nn2c(SCC(=O)NCC3CCCO3)nc3ccccc3c2=O)cc1 (centres undefined) was read as SF-1 inh 67.4*.
For Cc1oc2cc3c(C(=O)OCCN(C)C)c(C)oc3cc2c1C(=O)OCCN(C)C the results were SF-1 inh 79.4*.
For CCN(CC)CCN1C(=O)C(O)=C(C(=O)c2ccc(C)o2)C1c1ccccn1 (centres undefined) the results were SF-1 inh -5.1.
Screening CCOCCCNC(=O)CS(=O)(=O)Cc1nc(-c2cccc(OC)c2)oc1C returned SF-1 inh -6.2.
Screening Cc1c(C(=O)Nc2cnccn2)oc2ccccc12 returned SF-1 inh -56.0.
Cc1ccc2c(c1)N(CCCC(=O)NCC1COc3ccccc3O1)C(=O)CO2 (centres undefined) was read as SF-1 inh -5.4.
Cc1ccc2c(c1)nnn2C1CCN(S(=O)(=O)c2ccc(C(=O)N3CC(C)CC(C)C3)cc2)CC1 (centres undefined) was read as SF-1 inh -24.0.
`COC(=O)c1c(N)n(-c2cc(OC)cc(OC)c2)c2nc3ccccc3nc12` gave SF-1 inh 3.2.
COc1ccc(-c2cc3nc4n(c(=O)c3s2)CCOC4)cc1 was read as SF-1 inh 56.3*.
`COc1cccc(NC(=O)CSc2ccc3nnc(-c4ccncc4)n3n2)c1` gave SF-1 inh 12.7.

Compound activity: PubChem BioAssay, The Scripps Research Institute Molecular Screening Center
